High-throughput results as filed in PubChem.
FBA Mtb inh: Mtb fructose-bisphosphate aldolase inhibition. P9WQA3. purified M. tuberculosis FBA, fluorescence read-out. inhibition, % at 1 µM. 2.3% of 360,000 active. AID 588726; in the data active = inhibition above about 27%
Target sequence (P9WQA3 whole entry, looked up): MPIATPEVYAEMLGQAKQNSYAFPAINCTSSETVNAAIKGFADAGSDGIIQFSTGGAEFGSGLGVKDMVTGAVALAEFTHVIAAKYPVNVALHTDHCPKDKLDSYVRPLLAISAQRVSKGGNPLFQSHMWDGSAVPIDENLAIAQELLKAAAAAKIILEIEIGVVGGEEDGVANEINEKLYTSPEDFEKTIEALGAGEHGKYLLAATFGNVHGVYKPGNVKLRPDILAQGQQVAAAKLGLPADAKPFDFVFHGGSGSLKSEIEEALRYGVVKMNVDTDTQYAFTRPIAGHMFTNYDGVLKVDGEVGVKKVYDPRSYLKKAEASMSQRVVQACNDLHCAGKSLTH
BoNT A protease: blocks Botulinum neurotoxin A light chain protease; multiplex microsphere protease substrate cleavage, flow cytometry; inhibition, % at 10 µM; 0.17% of 360,000 active; AID 588499
Autofluor counter: counter-screen for toxin protease inhibitors: compound fluorescence; fluorescence intensity (concentration not given with the values); 3.1% of 360,000 active; compound autofluorescence counterscreen, microsphere flow cytometry; stronger effect = higher value; in the data active = fluorescence intensity above about 16000; inconclusive = no clear call, values can overlap the other calls
BoNT-F LC inh: blocks Botulinum neurotoxin F light chain protease | Multiplex microsphere protease cleavage assay, flow cytometry | inhibition, % at 10 µM | 0.22% of 360,000 active | AID 588497; in the data active = inhibition above about 35%, passing the limit was not always enough; inconclusive = no clear call, values can overlap the other calls
Anthrax LF prot: anthrax lethal factor protease inhibition. P15917. multiplex microsphere protease cleavage assay, LF. inhibition, % at 10 µM. 0.12% of 360,000 active. AID 588501
GDH-TPI counter-1: inhibits GDH-TPI coupling enzymes, artifact for Mtb FBA screen; inhibition, % at 4.8 µM; AID 588335; 1.2% of 360,000 active; GDH-TPI coupled enzyme counterscreen, NADH absorbance; in the data active = inhibition above about 30%
Mtb FBA inh conf: Mtb FBA inhibition, confirmed; shares compounds with FBA Mtb inh; purified M. tuberculosis FBA, fluorescence read-out; inhibition, % at 1 µM; 78% of 5,600 active; AID 651616; in the data active = inhibition above about 27%
GDH-TPI counter-2: inhibits GDH-TPI coupling enzymes, flagging Mtb FBA hits | shares compounds with FBA Mtb inh | GDH-TPI coupled enzyme counterscreen, fluorescence | inhibition, % at 1 µM | 81% of 5,600 active | AID 652141; in the data active = inhibition above about 10%
Each line names hits and unclear results; the compound was inactive in the other large screens (follow-up assays come after a bar, where shown). Most compounds without a hit are left out; they make up all but 6.7% or so of the library. Rule as the data show it, unless noted: active = inhibition above about 30%; inconclusive = no clear call, values can overlap the other calls; inactive = below that.

COc1cc(C(=O)NCCOc2ccc(C)c(C)c2)cc(OC)c1OC	none
S=c1nc[nH]c2c1ncn2-c1ccc(Cl)cc1	none
c1ccc(N=C(c2cccs2)N2CCOCC2)cc1	none
COCCCNC(=O)c1cn(C)c(=O)c2c1c1ccccc1n2C	none
Cc1cc(NC(=O)CSc2nnc(COc3ccccc3)n2Cc2ccco2)no1	none
CC1(C(=O)N2CCC(CC3CC(c4ccc(Cl)cc4)=NO3)(C(=O)NCC3CCCCC3)CC2)CC1 (stereo unspecified)	none
Cn1c(=O)n(CC(=O)Nc2cccnc2)c2ccccc21	none
Clc1ccc(N2N=C(c3cccs3)CC2c2ccco2)cc1 (stereo unspecified)	FBA Mtb inh 81 | Mtb FBA inh conf 82 | GDH-TPI counter-2 55
O=c1nc(-c2ccccc2)n(-c2ccc(Cl)cc2)[nH]1	FBA Mtb inh 28 | Mtb FBA inh conf 128 | GDH-TPI counter-2 105
N#Cc1c(-c2ccccc2)c(C#N)c2nc3ccccc3n2c1N	FBA Mtb inh 83 | Mtb FBA inh conf 91 | GDH-TPI counter-2 67
COCCNC(=O)c1c(N)n(CCC2=CCCCC2)c2nc3ccccc3nc12	FBA Mtb inh 54 | Mtb FBA inh conf 77 | GDH-TPI counter-2 56
COc1ccc(/C=C/C(=O)OCC(=O)NC2CCCCCCC2)cc1	none
CCOc1ccccc1OCC(=O)Nc1c(C)n(C)n(-c2ccccc2)c1=O	none
NS(=O)(=O)c1ccc(Nc2nc(-c3cccc([N+](=O)[O-])c3)cs2)cc1	none
Cn1cnnc1SCC(=O)Nc1ccc(Br)cc1F	none
OC1CCC(Nc2ccn3nc(-c4cccc(Cl)c4)cc3n2)CC1 (stereo unspecified)	FBA Mtb inh 34 | Mtb FBA inh conf 61 | GDH-TPI counter-2 42
COc1ccc2oc3ccccc3c(=O)c2c1	FBA Mtb inh 101 | Mtb FBA inh conf active | GDH-TPI counter-2 active
O=C(COc1ccc2c(c1)oc(=O)c1ccccc12)NC(Cc1ccc(Cl)cc1)C(=O)O (stereo unspecified)	FBA Mtb inh 74 | Mtb FBA inh conf 186 | GDH-TPI counter-2 132
CCCOc1ccccc1/C=C(\C#N)C(=O)Nc1cccc(C)n1	none
COCCNC(=O)Cc1c(C)c2c(cc(C)c3c(C)coc32)oc1=O	FBA Mtb inh 38 | Mtb FBA inh conf 159 | GDH-TPI counter-2 125
Cc1cccc(-n2nnnc2SCC(=O)c2cc(C)n(CC3CCCO3)c2C)c1 (stereo unspecified)	none
O=C(O)c1ccc(-c2nnc(-c3cccc(Br)c3)o2)cc1	BoNT-F LC inh inconclusive
Clc1ccc2nc(-c3ccccc3)c(Cc3ccccc3)n2c1	none
COC(=O)c1cc(COc2ccc3ccc(=O)oc3c2)c(C)o1	FBA Mtb inh 36 | Mtb FBA inh conf inactive | GDH-TPI counter-2 inactive
Cc1ccc(NC(=O)CC(C)S(=O)(=O)c2ccc3c(c2)NC(=O)CO3)c(Cl)c1 (stereo unspecified)	FBA Mtb inh 71 | Mtb FBA inh conf active | GDH-TPI counter-2 active
Cc1cc(C)c2c(c1)C(=O)/C(=C/c1ccc(C(=O)O)cc1)CC2	none
N#Cc1c(NCCCO)nc(-c2ccco2)c2c1CCCC2	FBA Mtb inh 27.0 | Mtb FBA inh conf 51.8 | GDH-TPI counter-2 43.6
CC1(C)Cc2c(c(-c3ccco3)nc3sc4c(NCCCO)ncnc4c23)CO1	FBA Mtb inh 36.6, GDH-TPI counter-1 48.1 | Mtb FBA inh conf 43.3 | GDH-TPI counter-2 24.1
CCC1(c2ccc(F)cc2)NC(=O)N(CC(=O)Nc2ccc(-c3nc4ccc(C)cc4s3)cc2)C1=O (stereo unspecified)	FBA Mtb inh 41 | Mtb FBA inh conf active | GDH-TPI counter-2 150
Cc1ccc(S(=O)(=O)Nc2ccccc2C(=O)Nc2ccc(S(=O)(=O)Nc3nccc(C)n3)cc2)cc1	FBA Mtb inh 66 | Mtb FBA inh conf 35 | GDH-TPI counter-2 20
